{"source": "PubChem BioAssay (EPA / NIEHS)", "note": "Records with an inconclusive call do not appear. Active and inactive are the calls of the source. How the source made its calls: active means hit-call score of the fitted dose curve at least 0.9, where 1 is the maximum; inconclusive means response in the unintended direction; inactive means score below 0.9."}
{"target": "human Adenosine A1 Receptor (AdoRA1), ADORA1 (gene 134) (UniProt P30542)", "sequence (P30542 whole entry, looked up)": "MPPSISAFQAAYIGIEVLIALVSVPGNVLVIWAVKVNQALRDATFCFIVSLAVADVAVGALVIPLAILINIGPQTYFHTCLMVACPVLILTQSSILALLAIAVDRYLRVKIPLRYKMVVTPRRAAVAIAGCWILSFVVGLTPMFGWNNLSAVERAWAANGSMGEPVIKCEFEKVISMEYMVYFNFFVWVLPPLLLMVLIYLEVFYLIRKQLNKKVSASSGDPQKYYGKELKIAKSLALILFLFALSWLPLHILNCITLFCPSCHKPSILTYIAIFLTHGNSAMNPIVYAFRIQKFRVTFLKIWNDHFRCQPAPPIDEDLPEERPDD", "assay": "NVS_GPCR_hAdoRA1: NovaScreen (NVS) G Protein-Coupled Receptor Assay for human Adenosine A1 Receptor (AdoRA1) (AID 2283254)", "method": "NVS_GPCR_hAdoRA1 is a biochemical, single-readout assay that uses extracted gene-proteins from Human cortical membranes in a tissue-based cell-free assay. Measurements were taken 1 hour after chemical dosing in a 96-well plate.NVS_GPCR_hAdoRA1 is one of one assay component(s) measured or calculated from the NVS_GPCR_hAdoRA1 assay. It is designed to make measurements of radioligand binding, a form of binding reporter, as detected with scintillation counting signals by Filter-based radiodetection technology.Data from the assay component NVS_GPCR_hAdoRA1 was analyzed into 1 assay endpoint. This assay endpoint, NVS_GPCR_hAdoRA1, was analyzed in the positive analysis fitting direction relative to DMSO as the negative control and baseline of activity. Using a type of binding reporter, loss-of-signal activity can be used to understand changes in the binding as they relate to the gene ADORA1. Furthermore, this assay endpoint can be referred to as a primary readout, because the performed assay has only produced 1 assay endpoint. To generalize the intended target to other relatable targets, this assay endpoint is annotated to the gpcr intended target family, where the subfamily is rhodopsin-like receptor.\nBinding assays used specific radioligands (tritiated, iodinated) with non-radioactive competitive displacement ligands in agonist or antagonist protocols (as indicated) and various reference compounds and inhibitors to titrate specific binding to receptors and transporters. Most enzyme assays (CYPs, kinases, phosphatases, proteases, HDACs) used recombinant protein and specific substrates (fluorescence mostly, some colorimetric and radioactive) and inhibitors, followed by a biochemical separation of substrate and product. All assays for the biochemical HTS were initially run in duplicate at a single concentration (10 uM for CYP450 assays and 25 uM for all others). […] Each assay was run with positive and negative controls, and concurrent controls on every plate. The follow-up (secondary) screen tested active chemical-pairs in concentration series, as well as a few additional assays not tested in the primary screen, some selected negative inactives, and several cases re-run in the concentration series for confirmatory purposes."}
{"molecule": "c1ccc(C(O[C@@H]2CCCN(CCc3ccc4c(c3)OCO4)C2)c2ccccc2)cc1", "AC50": "20.7 µM (active)"}
{"molecule": "COCc1nnc(-c2ccc[n+]([O-])c2)n1-c1c(Cl)c(Cl)cc2[nH]c(=O)c(=O)[nH]c12", "AC50": "32.2 µM (active)"}
{"molecule": "CCn1nc(C)c2c1C(=O)NCC(c1ccc(O)cc1)=N2", "outcome": "inactive"}
{"molecule": "CCCCCCCCCC", "outcome": "inactive"}
{"molecule": "O=S(=O)(O)c1ccc(N=Nc2c(O)ccc3cc(S(=O)(=O)O)ccc23)cc1", "outcome": "inactive"}
{"molecule": "Cc1nccn1-c1ccc(Sc2cccc(C3(C(N)=O)CCOCC3)c2)cc1", "outcome": "inactive"}
{"molecule": "C=CCc1cc(S(=O)(=O)c2ccc(O)c(CC=C)c2)ccc1O", "AC50": "3.19 µM (active)"}
{"molecule": "CC(C)C(=O)Nc1ccc([N+](=O)[O-])c(C(F)(F)F)c1", "outcome": "inactive"}
{"molecule": "NC(=O)N1c2ccccc2C=Cc2ccccc21", "AC50": "7.33 µM (active)"}
{"molecule": "CCCOc1ccc(S(=O)(=O)N2CCN(CC)CC2)cc1-c1nc2c(CC)n(Cc3ccccn3)nc2c(=O)[nH]1", "AC50": "6.54 µM (active)"}
